# About 79,000 compounds went through this panel and 15% of them were active in at least one assay; those are over-represented in the sample as a whole. Values without a mark were called inactive. The source made the active and inactive calls. Cut-off read from the data, not from the text of the source: active = growth inhibition above about 70%; inactive = the rest. Where a SMILES comes first, the peptide text is derived from it. [ ]: non-standard residue; d: D form. ξ: configuration not given here. ξPhe(4-N(CH2CH2Cl)2) = NC(Cc1ccc(N(CCCl)CCCl)cc1)C(=O)O
# Assays:
# [1] = NCI Yeast Anticancer Drug Screen. Data for the rad50 strain (AID 155);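 note: 0% = growth of vehicle-only cultures of the same strain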; details: S. cerevisiae rad50 strain growth inhibition; at 50.0 µM; stronger effect = higher value
# In short: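 Compounds were tested on a yeast strain with an engineered DNA damage repair alteration; the reported value is growth inhibition normalised to vehicle treatment.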
# [2] = NCI Yeast Anticancer Drug Screen. Data for the mec2-1 strain (AID 157); details: S. cerevisiae mec2-1 strain, at 50.0 µM, stronger effect = higher value
# In short: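 Cells of the genetically defined mec2-1 yeast strain are incubated with test compound. Inhibition of growth is calculated against vehicle-treated controls.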
# [3] = NCI Yeast Anticancer Drug Screen. Data for the sgs1 mgt1 strain (AID 161);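 note: 0% = growth of cultures given vehicle only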; details: S. cerevisiae sgs1 mgt1 strain, at 50.0 µM, stronger effect = higher value
# In short: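 Mutant yeast exposed to compound; growth scored against vehicle-only wells.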
# [4] = NCI Yeast Anticancer Drug Screen. Data for the cln2 rad14 strain (AID 165);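 note: 0% = growth equal to vehicle treated cultures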; details: S. cerevisiae cln2 rad14 strain, at 50.0 µM, stronger effect = higher value
# In short: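 The screen exposed genetically defined yeast (cln2 rad14) to test compounds and scored growth inhibition relative to vehicle-treated controls.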
# [5] = NCI Yeast Anticancer Drug Screen. Data for the bub3 strain (AID 167); details: S. cerevisiae bub3 mutant strain, at 50.0 µM, stronger effect = higher value
# In short: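 Growth of a checkpoint-deficient yeast mutant is measured after compound exposure. Values represent inhibition relative to vehicle.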
# [6] = NCI Yeast Anticancer Drug Screen. Data for the mlh1 rad18 strain (AID 175); details: S. cerevisiae mlh1 rad18 strain growth inhibition; at 50.0 µM; stronger effect = higher value
# In short: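 Compound-treated yeast growth, normalised to vehicle controls. Strain bears defined DNA repair mutations.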
SMILES,growth inhibition [1],growth inhibition [2],growth inhibition [3],growth inhibition [4],growth inhibition [5],growth inhibition [6]
CCOP(=O)(CCN(C)C)OCC,-6.45%,3.55%,-4.4%,-27.7%,-7.9%,-0.45%
Cc1ccccc1NC(N)=S,27.6%,9.15%,-8.2%,1.55%,5.4%,15.7%
C1CCC2[N-]CCCC2C1.C1CCC2[N-]CCCC2C1.[Cl][Pt+2][Cl] (stereo unspecified),42.2%,36%,55.2%,22.9%,59.4%,64.6%
CCCCCCCCCCCCCCCC[As](=O)(O)CCCCCCCCCCCCCCCC,-6.35%,13.7%,-17.8%,4.25%,7.2%,8.55%
CC(=O)c1c(O)c(C)c(O)c(Cc2c(O)c3c(c(C(=O)/C=C/c4ccccc4)c2O)OC(C)(C)C=C3)c1O,23.9%,29.8%,49.1%,17.7%,39.8%,14.5%
O=C(O)Cc1ccc2c(c1)OCO2,20.9%,-0.35%,28.1%,12.2%,-11.3%,23.6%
CC(C)=C=CP(=O)(O)c1ccccc1,-25.1%,-24.1%,-15.7%,31.9%,-14.3%,4.45%
CC(=O)Nc1nn[nH]n1,21.9%,14.4%,2.1%,6.95%,0.7%,17.5%
O=C(NC(Cl)=C(Cl)Cl)P(=O)(c1ccccc1)c1ccccc1,-16.6%,-28.3%,10.8%,17.2%,-5.4%,3%
CC(C)=CCC12Cc3ccc(O)cc3C(C(C)CN1)C2C (stereo unspecified),-1.5%,9.8%,27.8%,11.8%,10.7%,25.7%
COc1ccc(C(OCC2OC(n3ccc(Oc4c(F)c(F)c(F)c(F)c4F)nc3=O)CC2OP(OCCC#N)N(C(C)C)C(C)C)(c2ccccc2)c2ccc(OC)cc2)cc1 (stereo unspecified),18.1%,4.8%,6.65%,-9.2%,-7.2%,-2.65%
COc1cc(N=Nc2ccc([N+](=O)[O-])cc2)c([OH+]C)cc1[N+]#N.COc1cc(N=Nc2ccc([N+](=O)[O-])cc2)c([OH+]C)cc1[N+]#N.[Cl][Zn][Cl],7%,-1.05%,-2.1%,-3.15%,17.9%,12.6%
CCOC(=O)C(Cc1ccc(N(CCCl)CCCl)cc1)NC(=O)C(Cc1ccccc1)NC(=O)C(NC(=O)CNC(=O)C1CCCN1)C(C)C (stereo unspecified) (H-PGVF[ξPhe(4-N(CH2CH2Cl)2)]-OEt; configuration not given here),-4.6%,11.8%,20.3%,3.35%,6.1%,29.6%
Cc1c2ccccc2c(C)c2c1cc[n+]1ccccc21,14.1%,-1.35%,15.2%,0.05%,1.05%,1.8%
CC1(C)N=C(N)N=C(N)N1c1ccc(CCC(=O)Nc2cccc(S(=O)(=O)F)c2)c(Cl)c1,57.7%,82.4% (active),68%,-3.05%,-31.9%,8.05%
[CH3][Sn]([CH3])([Br])[CH2]CCBr,84.2% (active),88.1% (active),89.2% (active),48.5%,95% (active),96.5% (active)
C[C@]12CC[C@@H](OC(=O)N(CCCl)N=O)C[C@@H]1CC[C@@H]1[C@@H]2CC[C@]2(C)C(=O)CC[C@@H]12,1.55%,-3.4%,26.5%,-0.75%,13.2%,59.9%
CCCC[As](=O)(O)CC(C)C,-3.2%,-1.75%,-7.4%,4.9%,-14.2%,1.2%
CN1CN(c2ccccc2)C2(CCN(Cc3csc4ccccc34)CC2)C1=O,-50.9%,-31.5%,-47.5%,-1.3%,-7.1%,-20.1%
N#CC1(c2ccccc2)CCNCC1,-2.2%,-33.5%,-3.15%,1.05%,-0.5%,-17.8%
CC(C)C(Br)C(=O)O (stereo unspecified),-6.85%,-16.6%,-21.1%,-41.5%,-9.5%,2.1%

SMILES,growth inhibition [1],growth inhibition [2],growth inhibition [3],growth inhibition [4],growth inhibition [5],growth inhibition [6]
CC(CO)[N+](=O)[O-] (stereo unspecified),0.75%,1.15%,-5.05%,-15.2%,1.5%,1%
Clc1cc2nncc(N3CC3)c2cc1Cl,-3.25%,-24.4%,-3.75%,9.95%,-7.8%,-21.4%
COc1ccc(CC(C)=O)cc1OC,-10.9%,6.8%,19%,36%,-24.1%,-5.9%
CCCCC(=O)c1cc(OC)cc(OC)c1,8.35%,-12.3%,-34.1%,-54%,22.4%,-10.7%
O=C(Nc1ccccc1)c1ccc([As](c2ccc(C(=O)Nc3ccccc3)cc2)c2ccc(C(=O)Nc3ccccc3)cc2)cc1,-8.9%,-7%,-4.85%,-23.9%,-19.2%,-33.5%
CCC1([N+](=O)[O-])COP(=O)(NCc2ccncc2)OC1 (stereo unspecified),8.4%,-8.4%,-5.95%,10.6%,-5.6%,12.3%
c1ccc2nc(-c3ccc4ccccc4n3)ccc2c1,-5.95%,-7.45%,-3.4%,-49.4%,-13.7%,-12.2%
CC(=O)CC(C)=O,-7.2%,3.8%,-3%,-11.3%,1.7%,1.8%
CCOC(=O)/C(C#N)=C(/SC)N1CC1,1.9%,12%,1.4%,-7.2%,6.8%,-2%
O=S=NN(CC(Cl)c1ccccc1)CC(Cl)c1ccccc1 (stereo unspecified),10.1%,-8.5%,19.9%,-47.5%,22.9%,7.7%
CCOP(=O)(O)SP(=O)(O)OCC.[Zn+2],-13.9%,-11.8%,-7%,2.9%,-5.45%,-0.35%
Cc1cn([C@H]2CC3C(CON3C)O2)c(=O)[nH]c1=O (stereo partly specified),3.3%,7.55%,1.15%,-3.55%,-8.55%,-37.4%
O=[N+]([O-])c1ccc(-n2nc3ccc4c(no[n+]4[O-])c3n2)cc1,-21.6%,23.5%,20.1%,16.6%,-15.6%,-25.6%
Cc1ccc(Oc2ccc3c(c2)CN(C)CC3)cc1,93.8% (active),90.5% (active),96.8% (active),74.5% (active),96.6% (active),95.7% (active)
Cc1cc(C)c(O)c(CN2CCCCC2)c1,4.35%,13.1%,32.8%,-4%,19.6%,14.5%
CCCC1(C(C)C)C(=O)NC(=S)NC1=O,10.7%,-7.2%,-1.9%,6.55%,-10.6%,-24.1%
Cc1ccc(N[N+](=O)[O-])nc1,-7.25%,8.55%,-1.15%,-10.2%,-3.15%,14%
O=[N+]([O-])c1cc(Cl)c(Cl)c([N+](=O)[O-])c1Cl,-7.05%,-18.3%,6.4%,-23.8%,-1.95%,6.8%
NC(=O)CCl,6%,-0.8%,-2.6%,-1.45%,12.4%,-12.9%
O=[P+](O)c1cccnc1,6.6%,-8.05%,14.2%,17.4%,16.7%,13.8%
